The source made the active and inactive calls.

Experimental findings from PubChem BioAssay are described below.

One experiment has as its target Albumin (Bos taurus) (UniProt P02769). Nature of the experiment: bovine serum albumin binders on microarray, profiling panel, artefact control for SMM control protein annotation, biochemical, small-molecule microarray, Alexa647 label, 635/667 nm fluorescence (AID 1118).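 Note: score merges 667 nm emission intensity and signal-to-noise per printed compound spot.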 Particulars: BSA-A647 binding, fluorescence 635 nm, higher = more signal.
The nature of experiment [1]: small-molecule microarray binders of probe aXIP, primary screen, biochemical, NeuroSMM set, 635/667 nm fluorescence (AID 1119).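 Note: probe is the protein aXip251-270 applied at 1 µg/mL to compound-printed slides; binding of probe to printed compounds measured as 667 nm fluorescence plus signal to noise.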 Particulars: higher = more signal, called active from +8 up or from −8 down.
Experiment [2] is described as follows: small-molecule binders of probe aNOTCH3, primary screen, biochemical, small-molecule microarray, 635/667 nm fluorescence (AID 1120).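 Note: probe is a biotin-tagged antibody raised against NOTCH3 rather than NOTCH3 protein; score merges spot fluorescence near 667 nm with spot signal to noise.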 To be noted: higher = more signal.
Experiment [3] can be described thus: small-molecule binders of probe aNOTCH2, primary screen, biochemical, small-molecule microarray, 635/667 nm fluorescence (AID 1121).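 Note: score merges feature fluorescence read at 667 nm with its signal to noise.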 Particulars: higher = more signal.
Experiment [4] addresses Carbonic anhydrase 2 (Homo sapiens) (UniProt P00918). Nature of the experiment: CAII small-molecule binders, profiling panel, biochemical, small-molecule microarray, Alexa647-labelled CAII (AID 1122). To be noted: CAII-A647 binding fluorescence, higher = more signal.
The nature of experiment [5]: COS7 lysate on small-molecule microarray, probe aHis, 635 nm (AID 1123).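 Note: z-score combines 667nm fluorescence intensity with signal-to-noise per printed compound spot.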 To be noted: COS7 cell lysate, fluorescence, higher = more signal.
A short description of experiment [6]: compound binding in COS7 lysate, probe aLAP1, primary screen, cell lysate, small-molecule microarray (AID 1124).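 Note: lysate comes from COS7 cells expressing LAP1 and is applied at 0.3 µg/mL; score merges spot fluorescence near 667 nm with signal-to-noise over triplicate slides.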 To be noted: probe aLAP1, fluorescence, higher = more signal.
In another experiment the test system is Sam68 (KHDRBS1). The experiment is described as follows: Sam68 small-molecule binders, primary screen, biochemical, small-molecule microarray, 635 nm fluorescence (AID 1125).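 Note: score merges 667 nm channel intensity with signal to noise over triplicate slides.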 To be noted: small-molecule microarray binding, higher = more signal.
In experiment [7] the test system is Chordin-like protein 2 (CHRDL2). Nature of the experiment: CHRDL2 small-molecule binders, primary screen, biochemical, small-molecule microarray, 635 nm fluorescence (AID 1126).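 Note: printed compound slides probed with Chrdl2 protein at 4 µg/mL for 1 h at 4 C; score merges 667 nm emission intensity with signal to noise over three replicate slides.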 To be noted: small-molecule microarray binding, fluorescence 635 nm; higher = more signal.
For experiment [8], the target named is Concanavalin-A (Canavalia ensiformis) (UniProt P02866). The experiment is described as follows: ConA small-molecule binders, primary screen, artefact control for SMM control protein annotation, biochemical, small-molecule microarray, Alexa647 label, 635 nm (AID 1127).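 Note: z combines 667 nm emission intensity with signal-to-noise across three replicate slides.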 Particulars: ConA-A647 binding fluorescence, higher = more signal.
Experiment [9] can be described thus: anti-His antibody binders, primary screen, artefact control for SMM control protein annotation, biochemical, small-molecule microarray, 635 nm fluorescence (AID 1128).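 Note: score merges feature fluorescence with signal-to-noise for each printed compound spot.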 Particulars: anti-His Alexa647 antibody binding, higher = more signal.
Experiment [10] deals with Human papillomavirus type 1a E7 protein (residues 1-88). The experiment is described as follows: HPV1a E7 small-molecule binders, primary screen, biochemical, small-molecule microarray, residues 1-88, 635 nm (AID 1129). Particulars: small-molecule microarray binding, fluorescence 635 nm; higher = more signal.
In experiment [11] the target is Focal adhesion kinase 1 (Homo sapiens) (UniProt Q05397). Nature of the experiment: small-molecule microarray binders of FAK, primary screen, biochemical, 635/667 nm fluorescence, BSA, DTT (AID 1130).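 Note: composite of spot emission at 667 nm and signal to noise over triplicate slides.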 Particulars: PTK2 binding, 635 nm fluorescence, higher = more signal.
The test system of experiment [12] is Fibrinogen (Alexa647-labelled). Nature of the experiment: fibrinogen binders on compound microarrays, profiling panel, artefact control for SMM control-protein annotation, biochemical, small-molecule microarray, 635/667 nm fluorescence (AID 1131).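 Note: z-score merges 667 nm fluorescence with per-spot signal-to-noise over triplicate slides.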 To be noted: fibrinogen-A647 binding fluorescence, higher = more signal.
Experiment [13] addresses Follistatin (Homo sapiens) (UniProt P19883). The experiment is described as follows: follistatin binders on small-molecule microarrays, primary screen, biochemical, small-molecule microarray, 635/667 nm fluorescence (AID 1132). To be noted: FST binding, 635 nm fluorescence, higher = more signal.
Experiment [14] addresses Fibroblast growth factor 2 (Homo sapiens) (UniProt P09038). The experiment is described as follows: FGF2 binders on small-molecule microarrays, primary screen, biochemical, small-molecule microarray, 635/667 nm fluorescence (AID 1133). Particulars: small-molecule microarray binding, FGF2, fluorescence 635/667; higher = more signal.
Experiment [15] is described as follows: mitochondrial membrane potential change in A549 cells, profiling panel, cell-based, JC-1 fluorescence, basal, 24 h, 100 nL (AID 1138).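 Note: A549 lung adenocarcinoma cells under basal conditions with no added stimulus; test concentration not given here.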 Particulars: higher = more signal.
The subject of another experiment is Lefty1. Nature of the experiment: Lefty1 binders on small-molecule microarrays, primary screen, biochemical, small-molecule microarray, 635/667 nm fluorescence (AID 1139). To be noted: small-molecule microarray binding, fluorescence 635/667; higher = more signal.
The subject of experiment [16] is wheat germ agglutinin (Triticum aestivum), Alexa647-labelled. Nature of the experiment: wheat germ agglutinin binders on compound microarrays, profiling panel, artefact control for SMM control-protein annotation, biochemical, small-molecule microarray, 635/667 nm fluorescence (AID 1140).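 Note: score merges 667 nm feature emission with signal to noise over triplicate slides.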 To be noted: WGA-A647 binding, 635 nm fluorescence, higher = more signal.
Experiment [17] concerns the target Luciferin 4-monooxygenase (Photinus pyralis) (UniProt P08659). Nature of the experiment: firefly luciferase enzyme inhibitors, primary screen, biochemical, luminescence, purified enzyme, 2006 set (AID 1141).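 Note: cell-free assay with purified firefly luciferase at 100 ng per well in PBS; test concentration not given here.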 Particulars: SteadyGlo luminescence, 30 min, higher = more signal, called active from +8 up or from −8 down.

Follistatin (Homo sapiens), sequence (P19883 whole entry, looked up): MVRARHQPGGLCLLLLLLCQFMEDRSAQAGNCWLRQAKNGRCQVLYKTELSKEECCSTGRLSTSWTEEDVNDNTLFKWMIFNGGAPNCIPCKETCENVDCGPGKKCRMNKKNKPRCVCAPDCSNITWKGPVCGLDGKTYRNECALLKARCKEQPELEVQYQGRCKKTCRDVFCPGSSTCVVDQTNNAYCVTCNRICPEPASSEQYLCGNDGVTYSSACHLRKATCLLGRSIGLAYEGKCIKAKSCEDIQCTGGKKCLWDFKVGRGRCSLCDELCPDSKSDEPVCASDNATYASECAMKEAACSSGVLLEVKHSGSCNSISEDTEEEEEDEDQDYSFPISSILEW
Concanavalin-A (Canavalia ensiformis), sequence (P02866 whole entry, looked up): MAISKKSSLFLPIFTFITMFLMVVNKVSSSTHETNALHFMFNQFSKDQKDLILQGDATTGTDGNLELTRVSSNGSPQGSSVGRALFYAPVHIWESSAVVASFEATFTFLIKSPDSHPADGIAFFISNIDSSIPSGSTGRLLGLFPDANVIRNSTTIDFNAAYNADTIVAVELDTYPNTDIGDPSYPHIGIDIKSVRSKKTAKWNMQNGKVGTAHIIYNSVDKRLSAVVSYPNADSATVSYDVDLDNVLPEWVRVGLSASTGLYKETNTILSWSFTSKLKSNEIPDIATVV
Luciferin 4-monooxygenase (Photinus pyralis), sequence (P08659 whole entry, looked up): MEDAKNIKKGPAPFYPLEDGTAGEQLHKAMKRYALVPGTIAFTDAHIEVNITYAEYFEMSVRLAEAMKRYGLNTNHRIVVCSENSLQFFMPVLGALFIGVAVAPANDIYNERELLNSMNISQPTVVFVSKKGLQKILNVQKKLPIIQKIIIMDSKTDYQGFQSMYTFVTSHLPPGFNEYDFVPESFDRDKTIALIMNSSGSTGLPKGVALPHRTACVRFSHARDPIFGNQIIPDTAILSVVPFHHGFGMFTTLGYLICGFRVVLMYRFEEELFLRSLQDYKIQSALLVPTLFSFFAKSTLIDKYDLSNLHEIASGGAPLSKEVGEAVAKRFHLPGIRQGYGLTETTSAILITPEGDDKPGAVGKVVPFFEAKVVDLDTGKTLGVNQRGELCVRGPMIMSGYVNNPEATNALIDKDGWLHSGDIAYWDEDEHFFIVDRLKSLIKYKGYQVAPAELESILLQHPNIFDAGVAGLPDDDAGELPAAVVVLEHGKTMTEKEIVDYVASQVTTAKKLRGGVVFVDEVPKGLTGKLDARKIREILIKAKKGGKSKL
Albumin (Bos taurus), sequence (P02769 whole entry, looked up): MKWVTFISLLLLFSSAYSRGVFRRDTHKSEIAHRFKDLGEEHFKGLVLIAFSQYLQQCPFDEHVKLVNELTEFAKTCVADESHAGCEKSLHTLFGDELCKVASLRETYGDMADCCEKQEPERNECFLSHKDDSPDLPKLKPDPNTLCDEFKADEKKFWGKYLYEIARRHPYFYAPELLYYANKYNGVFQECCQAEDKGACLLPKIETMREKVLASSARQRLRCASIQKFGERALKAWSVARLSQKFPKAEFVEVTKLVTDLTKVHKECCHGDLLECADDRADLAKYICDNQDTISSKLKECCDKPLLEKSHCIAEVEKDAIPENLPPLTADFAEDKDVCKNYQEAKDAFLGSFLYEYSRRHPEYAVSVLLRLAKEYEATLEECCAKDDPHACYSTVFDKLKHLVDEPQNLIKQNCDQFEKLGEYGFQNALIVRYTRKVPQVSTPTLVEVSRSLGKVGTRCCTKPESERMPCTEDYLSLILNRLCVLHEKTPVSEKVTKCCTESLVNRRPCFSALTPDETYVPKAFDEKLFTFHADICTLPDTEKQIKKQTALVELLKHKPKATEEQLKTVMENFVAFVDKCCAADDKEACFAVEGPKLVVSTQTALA
Fibroblast growth factor 2 (Homo sapiens), sequence (P09038 whole entry, looked up): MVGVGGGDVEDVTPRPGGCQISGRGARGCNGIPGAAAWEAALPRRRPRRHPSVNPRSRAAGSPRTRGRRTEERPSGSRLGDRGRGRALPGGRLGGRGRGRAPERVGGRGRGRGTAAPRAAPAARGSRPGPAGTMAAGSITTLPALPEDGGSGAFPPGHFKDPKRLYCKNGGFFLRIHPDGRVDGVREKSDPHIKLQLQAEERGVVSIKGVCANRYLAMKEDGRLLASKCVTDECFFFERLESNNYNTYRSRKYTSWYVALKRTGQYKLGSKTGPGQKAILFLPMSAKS
Focal adhesion kinase 1 (Homo sapiens), sequence (Q05397 whole entry, looked up): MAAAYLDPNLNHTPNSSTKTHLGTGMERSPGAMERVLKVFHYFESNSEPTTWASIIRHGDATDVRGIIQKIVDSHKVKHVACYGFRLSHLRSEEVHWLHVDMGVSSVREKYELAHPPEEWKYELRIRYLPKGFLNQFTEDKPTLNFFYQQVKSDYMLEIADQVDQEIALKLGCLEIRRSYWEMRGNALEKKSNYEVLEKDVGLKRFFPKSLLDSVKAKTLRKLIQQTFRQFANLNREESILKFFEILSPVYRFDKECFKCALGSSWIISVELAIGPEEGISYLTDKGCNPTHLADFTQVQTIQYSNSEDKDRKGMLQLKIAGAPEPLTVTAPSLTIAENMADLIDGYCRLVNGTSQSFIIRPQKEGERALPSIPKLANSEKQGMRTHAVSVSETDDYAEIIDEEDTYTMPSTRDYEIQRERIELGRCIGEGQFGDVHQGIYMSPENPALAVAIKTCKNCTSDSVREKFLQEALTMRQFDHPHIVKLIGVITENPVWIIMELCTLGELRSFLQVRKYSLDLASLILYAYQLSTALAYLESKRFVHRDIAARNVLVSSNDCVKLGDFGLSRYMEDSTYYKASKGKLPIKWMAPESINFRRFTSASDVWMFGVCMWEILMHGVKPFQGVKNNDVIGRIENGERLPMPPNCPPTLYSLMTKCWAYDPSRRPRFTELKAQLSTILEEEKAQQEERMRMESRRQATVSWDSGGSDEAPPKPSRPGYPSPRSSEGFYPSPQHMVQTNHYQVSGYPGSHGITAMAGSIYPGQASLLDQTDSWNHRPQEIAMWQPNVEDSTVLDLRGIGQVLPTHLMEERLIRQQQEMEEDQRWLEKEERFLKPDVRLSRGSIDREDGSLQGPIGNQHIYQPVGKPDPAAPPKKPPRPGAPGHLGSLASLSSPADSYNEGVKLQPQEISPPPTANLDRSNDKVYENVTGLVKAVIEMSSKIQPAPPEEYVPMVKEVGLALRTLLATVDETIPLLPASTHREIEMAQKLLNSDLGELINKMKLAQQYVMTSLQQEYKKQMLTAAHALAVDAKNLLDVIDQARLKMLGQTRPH

As to `CC(C)C(CO)N1C(=O)[C@@H]2C3C(=O)OCCC/C=C\[C@H]3OC23C=CCN(Cn2nnc4ccccc42)C(=O)[C@@H]13` (stereo not given in full), the composite z-score with Albumin (Bos taurus) was -0.37; in experiment [2], -0.256; in [3], -0.181; in [4] it was 0.885; in experiment [5], 0.295; in [6] it was 0.685. Moreover, the composite z-score with Sam68 (KHDRBS1) was 0.713; in experiment [7], -0.81; in [8], -0.662; in experiment [9], 2.67; in experiment [10] it was -0.233; in experiment [11], -0.0444. Further, the composite z-score in experiment [12] was -1.18; in experiment [13], -0.0048; in experiment [14], -1.08; in the experiment with Lefty1, -0.0488; in experiment [16], -0.422. Moreover, the composite Z-score in [1] is -0.0983 (inactive). Moreover, the z-score in experiment [15] was -0.477; in [17], -0.0817 (inactive).
As for `COC(=O)C1=CC(CCCO)=CC(c2cccs2)N(C)C=C1C(=O)OC` (stereo not given), the composite z-score with Albumin (Bos taurus) is 0.445; in experiment [2], -0.0879; in experiment [3] it was -0.115; in [4] it was 0.869; in experiment [5], 1.17; in experiment [6], -0.371. The composite z-score in the experiment with Sam68 (KHDRBS1) is -0.213; in experiment [7] it was -0.44; in [8], 0.34; in [9], 0.15; in [10], -0.5; in [11], 0.143. Moreover, the composite z-score in [12] was -0.198; in experiment [13] it was -0.344; in [14], -0.498; in the experiment with Lefty1 it was -0.307; in experiment [16], 0.507. Also, the composite Z-score in [1] is 0.156 (inactive). Besides, the z-score was 0.0963 in experiment [15] and -0.674 (inactive) in experiment [17].
In the case of `COc1cc(NN2C(C(O)c3cc(OC)c(OC)c(OC)c3)C=CC3C(=O)N(C)C(=O)C32)cc(OC)c1OC` (stereo not given), the composite z-score with Albumin (Bos taurus) was 1.03; in experiment [2], 0.499; in [3], -0.0028; in experiment [4] it was 0.67; in experiment [5], 2.77; in experiment [6] it was 0.0495. For the same compound, the composite z-score in the experiment with Sam68 (KHDRBS1) was found to be 1.23; in experiment [7], 0.0976; in [8], 0.894; in experiment [9], 0.661; in [10], 1.07; in experiment [11], 0.368. Besides, the composite z-score in experiment [12] was 0.169; in experiment [13], 0.67; in [14], 0.0023; with Lefty1, 0.289; in experiment [16], 0.694. Moreover, the composite Z-score in experiment [1] is 0.328 (inactive). Also, the values for the z-score in experiment [15] and in experiment [17] were 1.38 and 0.229 (inactive), respectively.
Consider `COC(=O)[C@@]1(Cc2ccccc2)[C@H]2c3cc(C(=O)N(C)C)n(Cc4ccc(C)o4)c3C[C@H]2CN1C(=O)c1ccccc1`, for which the composite z-score with Albumin (Bos taurus) is 0.874; in experiment [2], 1.25; in experiment [3], 0.618; in experiment [4], 0.753; in experiment [5] it was 1.93; in experiment [6], 0.673. The composite z-score in the experiment on Sam68 (KHDRBS1) was 1.12; in experiment [7], -1.06; in [8] it was 0.354; in experiment [9], 2.6; in [10], 1.21; in experiment [11], 1.73. The composite z-score was 0.705 in experiment [12]; 0.764 in [13]; 0.188 in experiment [14]; -0.566 in the experiment on Lefty1; 1.26 in [16]. The composite Z-score in experiment [1] is 0.173 (inactive). Besides, the results for the z-score in experiment [15] and in [17] were -0.0901 and 0.429 (inactive), respectively.
As to `COCCOC(=O)N1C(=O)[C@@]2(c3ccccc31)[C@H](c1ccc(O)cc1)N1[C@H](c3ccccc3)[C@H](c3ccccc3)OC(=O)[C@H]1[C@@H]2C(=O)N1CCN(c2ncccn2)CC1`, the composite z-score is 0.397 in the experiment with Albumin (Bos taurus); -0.0014 in experiment [2]; 0.0456 in experiment [3]; 0.202 in experiment [4]; 1.83 in experiment [5]; 1.03 in experiment [6]. In addition, the composite z-score worked out at 1.2 with Sam68 (KHDRBS1); 0.375 in experiment [7]; 0.928 in experiment [8]; 0.682 in [9]; 1.14 in experiment [10]; 0.666 in experiment [11]. Moreover, the composite z-score in experiment [12] was 0.244; in experiment [13] it was 1.04; in experiment [14], 1.43; with Lefty1 it was 0.806; in experiment [16], 0.026. Moreover, the composite Z-score in experiment [1] is 0.0692 (inactive). The values for the z-score in experiment [15] and in experiment [17] were -0.727 and 0.504 (inactive), respectively.
